85 compounds from PubChem BioAssay AID489028 (Sanford-Burnham Center for Chemical Genomics, 2010) can be followed below.

The whole screen tested about 10,000 compounds, of which about 5,600 (56%) were called active. The set was probably picked from earlier hits. A selection follows. A number with no mark means an inactive call. No stated cut-off is given here; in the data, active means inhibition above about 40%; inactive means the rest.

In the test the target is Protein Mdm4 (Homo sapiens) + E3 ubiquitin-protein ligase Mdm2 (Homo sapiens) (UniProt O15151+Q00987). In words: Mdm2-MdmX complex disruptors, retested hits, confirmation, luminescence, single concentration (AID 489028). The note with it: Mdm2-MdmX binding, luminescent assay; at 8 µM; hits give high values.
Chain of Protein Mdm4 (Homo sapiens) + E3 ubiquitin-protein ligase Mdm2 (Homo sapiens) (O15151 whole entry, looked up): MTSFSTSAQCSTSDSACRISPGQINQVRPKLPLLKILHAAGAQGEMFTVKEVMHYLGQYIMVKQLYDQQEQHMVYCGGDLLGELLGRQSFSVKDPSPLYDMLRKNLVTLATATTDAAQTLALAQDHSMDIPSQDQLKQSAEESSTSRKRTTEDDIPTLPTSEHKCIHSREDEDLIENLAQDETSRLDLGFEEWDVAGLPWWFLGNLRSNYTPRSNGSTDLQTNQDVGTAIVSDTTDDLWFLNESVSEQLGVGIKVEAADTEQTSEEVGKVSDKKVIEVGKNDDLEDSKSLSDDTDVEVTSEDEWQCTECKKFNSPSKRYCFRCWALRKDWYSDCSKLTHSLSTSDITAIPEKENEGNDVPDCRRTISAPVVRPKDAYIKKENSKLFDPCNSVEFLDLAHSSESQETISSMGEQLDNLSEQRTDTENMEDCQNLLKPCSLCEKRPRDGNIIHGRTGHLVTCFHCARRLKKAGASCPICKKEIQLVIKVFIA
Chain of Protein Mdm4 (Homo sapiens) + E3 ubiquitin-protein ligase Mdm2 (Homo sapiens) (Q00987 whole entry, looked up): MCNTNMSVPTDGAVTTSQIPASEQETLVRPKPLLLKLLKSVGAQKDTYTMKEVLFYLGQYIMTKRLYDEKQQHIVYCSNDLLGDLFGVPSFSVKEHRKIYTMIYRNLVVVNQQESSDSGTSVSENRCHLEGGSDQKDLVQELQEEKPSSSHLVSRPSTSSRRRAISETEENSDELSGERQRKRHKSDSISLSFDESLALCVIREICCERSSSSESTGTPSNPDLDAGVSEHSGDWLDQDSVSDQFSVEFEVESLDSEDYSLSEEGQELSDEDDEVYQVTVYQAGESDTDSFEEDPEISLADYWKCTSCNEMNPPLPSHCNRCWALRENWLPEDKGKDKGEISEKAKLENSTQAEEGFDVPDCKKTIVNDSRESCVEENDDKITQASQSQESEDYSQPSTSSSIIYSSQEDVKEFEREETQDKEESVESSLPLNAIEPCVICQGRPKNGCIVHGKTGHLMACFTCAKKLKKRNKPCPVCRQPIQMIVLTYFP
A word on the inhibition: it is the drop in the measured response relative to a control, in per cent. Regarding `CCNS(=O)(=O)c1ccc(NC(=O)Nc2cccc(C(F)(F)F)c2)cc1`, the inhibition is 42.4% (active).

Consider `Cc1ccc(-c2nc3ccccc3[nH]2)cc1NC(=O)c1sc2ccccc2c1Cl`, for which the inhibition is 57.4% (active).

On to `c1ccc2c(c1)C(=NC1CCCCC1)NC2=NC1CCCCC1`, for which the inhibition was 53.5% (active).

In the case of `c1ccc2c(c1)CSc1sccc1C2=C1CCNCC1`, the inhibition is 72.3% (active).

With `Cc1c(C(=O)Nc2cccc(Cl)c2)cn2c(nc3ccccc32)c1C#N`, the inhibition is 9.95%.

For `C[C@@H]1C[C@@H]2O[C@H]2/C=C\C=C\C(=O)Cc2c(Cl)c(O)cc(O)c2C(=O)O1`, the inhibition is 54.2% (active).

In the case of `CCN1C(=O)c2cccc3c(S(=O)(=O)Nc4ccccc4O)ccc1c23`, the inhibition is 39%.

As to `O=C(Nc1nc2ccc([N+](=O)[O-])cc2s1)c1ccc(S(=O)(=O)N2CCCc3ccccc32)cc1`, the inhibition is 88.2% (active).

As for `O=C(Nc1cccc(-c2cccc(Cl)c2)c1)C1CCN(C2CCC2)CC1`, the inhibition is 31.5%.

On to `Cc1nc(/N=C(\N)NC(=O)NC2CCCCC2)nc2ccccc12`, for which the inhibition is 43.9% (active).

Take `CC1=C(C)CC(C(=O)NNC(=O)c2ccccc2O)C(C(=O)O)C1` (stereo not given): the inhibition was 38.8%.

`Cc1nc(N2CCN(c3ccccn3)CC2)c2c(C)c(C(=O)Nc3ccc(F)c(Cl)c3)sc2n1`: the inhibition was 34.2%.

As for `CCOc1cc(/C=C/c2nc3ccccc3c(=O)[nH]2)cc(Br)c1OC`, the inhibition was 69.5% (active).

As to `CC(=O)c1ccc(Oc2cc(C)nc(-n3nc(C)cc3C)n2)cc1`, the inhibition is 51.8% (active).

`CCN(CC)c1ccc(/C=N/Nc2nc(C)cc(C)n2)c(O)c1`: the inhibition is 53% (active).

As to `CC[C@]1(O)C[C@@H]2CN(CCc3c([nH]c4ccccc34)[C@@](C(=O)OC)(c3cc4c(cc3OC)N(C)[C@H]3[C@@](O)(C(=O)OC)[C@H](OC(C)=O)[C@]5(CC)C=CCN6CC[C@]43[C@@H]65)C2)C1`, the inhibition is 72.5% (active).

On to `C=CC[C@H](CC(=O)N(CCO)Cc1ccccc1)C(=O)N[C@@H](COC(=O)[C@@H](CC=C)Cc1ccc(F)cc1)Cc1ccccc1`, for which the inhibition is 1.35%.

For the compound `COc1cccc(-c2sc3ccc(OC)cc3c2-c2ccc(OCCN3CCCCC3)cc2)c1`, the inhibition was 49.5% (active).

On to `CC(=O)Nc1ccc(NC(=O)C2CCCN(S(=O)(=O)c3ccc(Cl)cc3)C2)cc1` (stereo not given), for which the inhibition is 3.65%.

Consider `Cc1cccc(CS(=O)(=O)c2ncc(Cl)c(C(=O)Nc3ccc(F)cc3)n2)c1`, for which the inhibition is 75.5% (active).

With `COc1ccc(N=Cc2c(O)[nH]c3ccccc23)cc1OC`, the inhibition was 47% (active).

Take `O=C(Nc1ccccc1Cl)/C(Cl)=C(\Cl)S(=O)c1ccccc1` (stereo not given): the inhibition was 100% (active).

Turning to `N#Cc1cccc(NC(=O)COC(=O)c2ccccc2C(=O)c2ccc(Cl)c([N+](=O)[O-])c2)c1`, the inhibition is 98.9% (active).

In the case of `O=C(/C(=C/c1cccc(Cl)c1)c1nc2ccccc2[nH]1)c1ccccc1`, the inhibition was 43.5% (active).

Consider `OCCNc1nc(Nc2ccc(Cl)c(Cl)c2)nc2ccccc12`, for which the inhibition was 69.5% (active).

As for `CCCC[C@@H]1CN=C(N)N1CCc1cc(C(F)(F)F)cc(C(F)(F)F)c1`, the inhibition was 32.2%.

Turning to `Oc1c(Br)cccc1/C=N/Nc1c(F)c(F)c(F)c(F)c1F`, the inhibition is 58.2% (active).

Consider `COc1cc(C(=O)NCc2nnc(SCC(=O)Nc3nc4ccc(C)cc4s3)o2)cc(OC)c1OC`, for which the inhibition was -0.1%.

Turning to `CC(Nc1nc(C(F)(F)F)nc2ccccc12)c1cccs1` (stereo not given), the inhibition is 50.4% (active).

Take `CCCCCCCCCCOC(=O)Cn1c(COc2cccc(OC)c2)[n+](C)c2ccccc21`: the inhibition was 53% (active).

`O=C(NCc1ccccc1)C1=C[C@@H](C2CCCCC2)C[C@@H](OCc2ccc(CO)cc2)O1`: the inhibition is 32.2%.

Consider `CC(=O)Oc1c(C(=O)c2nnc(C)o2)c(=O)n(Cc2ccccc2)c2ccccc12`, for which the inhibition was 55% (active).

For `Cc1ccccc1OCCOc1ccc([N+](=O)[O-])cc1/C=N/n1cnnc1`, the inhibition was 58.2% (active).

`Cc1cc2oc3ccc(NCCC4CCCN4C)cc3c(=O)c2cc1C` (stereo not given): the inhibition is 1.8%.

On to `CCN(CC)c1ccc(/C=N/NC(=O)c2cnccn2)c(O)c1`, for which the inhibition was 79% (active).

As to `COc1ccc(/C=C/C(=O)Nc2ccc(C34CC5CC(CC(O)(C5)C3)C4)cc2)cc1OC`, the inhibition is 36.9%.

Turning to `CC(=O)N1CCc2c(sc(NC(=O)CCS(=O)(=O)c3ccccc3)c2C#N)C1`, the inhibition is 45.3% (active).

As to `CC(C)(C)CC(C)(C)NCC(O)COCCOc1ccc(Br)cc1` (stereo not given), the inhibition was 51.1% (active).

For the compound `COC(=O)C1=C(Nc2ccc(C)cc2)C=C(C)C(C(=O)OC)C1c1ccc(F)cc1` (stereo not given), the inhibition was 53.5% (active).

Take `CCOc1ccc(C2c3[nH]c4ccccc4c3CCN2Cc2cccn2-c2ncccn2)cc1` (stereo not given): the inhibition is 32.3%.

With `Cc1ccc(C2CC(=O)NC(SCC(=O)OCc3ccccc3)=C2C#N)o1` (stereo not given), the inhibition is 44.5% (active).

Consider `O=C(NCC1CCCO1)c1cc2c([nH]c3ccccc32)c(-c2ccc(F)cc2)n1` (stereo not given), for which the inhibition is 61.5% (active).

As for `C#CCOCCOCCOCCNc1nc(N2CCN(C(=O)CCCCCCCCCCNC(=O)[C@H](CCCCN)n3cc(C)nn3)CC2)nc(N2CCN(C(=O)CCCCCCCCCCNC(=O)[C@H](CO)n3cc(CCCSC)nn3)CC2)n1`, the inhibition is 14%.

As for `CCCc1nc(NCc2ccc3c(c2)OCO3)c2nnn(Cc3ccccc3Cl)c2n1`, the inhibition was 62% (active).

Consider `Cc1cc(C)nc(S/C=C/C(=O)c2ccccc2)n1`, for which the inhibition is 32.4%.

In the case of `COC(=O)c1cc(NC(=O)c2nn(C)c(=O)c3ccccc23)cc(C(=O)OC)c1`, the inhibition is 3.8%.

With `COc1cccc(CNC(=O)Cc2csc(Nc3nc(=S)[nH]c4ccccc34)n2)c1`, the inhibition was 15.8%.

Take `COc1ccc(-c2cc(C(=O)N(C)CC(=O)Nc3ccccc3Cl)c3ccccc3n2)cc1OC`: the inhibition was 49.2% (active).

Turning to `CCC1CCCCN1CCCNC(=O)c1cc2c(Cl)nc3ccccc3c2s1` (stereo not given), the inhibition is 26%.

In the case of `O=C(NNc1ccccc1Cl)C(O)(c1cccc(C(F)(F)F)c1)c1cccc(C(F)(F)F)c1`, the inhibition is 36.2%.

As to `Cc1nc(SCC(=O)Nc2cc(C)on2)c2c(C)c(C)sc2n1`, the inhibition was 27.6%.

For `COc1cccc2sc(N(CCCN(C)C)C(=O)CCS(=O)(=O)c3ccccc3)nc12`, the inhibition was 48% (active).

As to `CN(c1ccc2nc3ccccc3c(=O)n2n1)C1CCCCC1`, the inhibition was 89.9% (active).

`COc1ccccc1N1CCN(c2ncnc3sc(C)c(-c4ccccc4)c23)CC1`: the inhibition was 25.6%.

Regarding `CCc1nn(-c2cc(Oc3cccc4ccccc34)nc(-c3ccccc3)n2)c(N)c1C#N`, the inhibition is 13.9%.

Consider `Cn1c(=O)n(C)c2cc(C(=O)Nc3ccc4c(c3)OCO4)ccc21`, for which the inhibition is 47.6% (active).

Consider `Cc1ccc(C)c(N2CCN(C(=O)CCCCCn3c(=S)[nH]c4ccc(N5CCOCC5)cc4c3=O)CC2)c1`, for which the inhibition is 43.1% (active).

Take `COc1cc(OC)c2c(-c3cccc(-c4cccc(N)c4)c3)cc(=O)oc2c1`: the inhibition was 52.7% (active).

Consider `OC(CNCC1CCCO1)Cn1c2ccc(Br)cc2c2cc(Br)ccc21` (stereo not given), for which the inhibition was 38%.

Consider `CC1CCN(C(=O)c2ccc(S(=O)(=O)Cc3cc(F)ccc3F)c([N+](=O)[O-])c2)CC1`, for which the inhibition is 64% (active).

`O=C(CCNC(=O)c1ccc(Cl)cc1)NC1CCCc2ccccc21` (stereo not given): the inhibition is 57.9% (active).

Take `Cc1ccc(Cc2cnc(NC(=O)/C(C#N)=C/c3ccc(-c4cccc([N+](=O)[O-])c4)o3)s2)cc1`: the inhibition is 6.4%.

As for `O=C1[C@H]2[C@@H](c3ccc(F)cc3)N3C(=O)N(c4ccc(C(F)(F)F)cc4)C(=O)[C@@]3(Cc3ccccc3)[C@H]2C(=O)N1C1CCCCC1`, the inhibition was 100% (active).

`Cc1ccc(-c2nn(C(C)(C)C)c3ncnc(N)c23)cc1`: the inhibition was 67% (active).

In the case of `O=C(CCl)Nc1cccc(CP(=O)(c2ccccc2)c2ccccc2)c1`, the inhibition is 93.8% (active).

In the case of `O=C(/C=C/c1ccc(Cl)cc1)Nc1ccc(Br)cn1`, the inhibition was 13.2%.

On to `O=C(CCn1c(=S)[nH]c2cc3c(cc2c1=O)OCO3)NCc1ccc(Cl)cc1`, for which the inhibition was 5.65%.

Turning to `Cc1ccccc1C(=O)N1CCN(c2ccc(NC(=O)c3cccs3)cc2)CC1`, the inhibition is 48.6% (active).

For the compound `Cc1cc(=O)oc2cc(OCC3CC(c4ccccc4Cl)=NO3)ccc12` (stereo not given), the inhibition is 47.2% (active).

As for `CC[C@H]1CN2CCc3cc(OC)c(OC)cc3[C@@H]2C[C@@H]1C[C@H]1NCCc2cc(OC)c(OC)cc21`, the inhibition is 99.8% (active).

In the case of `Cc1cc(C(=O)COC(=O)CNC(=O)c2ccc(F)cc2)c(C)n1Cc1ccco1`, the inhibition is 72.7% (active).

As to `COc1cc(OC)c(OC)cc1/C=N/Nc1ncnc2c1[nH]c1ccc(C)cc12`, the inhibition was 27%.

Consider `CN(NC(=O)c1ccccc1F)c1nc(C(F)(F)F)nc2ccccc12`, for which the inhibition is 57% (active).

`CC1(C)Cc2nc3sc4c(SCC(=O)NC(c5ccccc5)c5ccccc5)ncnc4c3cc2CO1`: the inhibition was 2.85%.

For `CCn1c(/C=C/Nc2ccccc2)[n+](CC)c2ccc(C(=O)OCC(F)(F)F)cc21`, the inhibition is 13.1%.

In the case of `Cc1cccc2sc(N(CCCN(C)C)C(=O)CCS(=O)(=O)c3ccccc3)nc12`, the inhibition is 52% (active).

Turning to `Cc1cccc(-c2nc3ccc(C(=O)NCCN4CCN(C)CC4)cc3nc2-c2cccc(C)c2)c1`, the inhibition is 28.6%.

As to `CN(C)CC(O)COc1ccc(C(C)(C)c2ccc(OCC(O)CN(C)C)cc2)cc1` (stereo not given), the inhibition was 89.7% (active).

For the compound `O=C(NC(=O)c1ccccc1N1CCCCC1)Nc1ccc(Br)cc1`, the inhibition was 54.9% (active).

`CCCCCCSc1ccc([C@@H]2[C@@H]3C(=O)N(CC)C(=O)[C@@H]3[C@]3(C(=O)OC)CCCCN23)cc1OC`: the inhibition is 21.6%.

Consider `Clc1cccc(Cl)c1OCCOCCNCc1ccccc1`, for which the inhibition is 86% (active).

In the case of `O=C(NCC#CCSc1nnc(-c2cccc3ccccc23)o1)c1cccs1`, the inhibition was 83.7% (active).

For the compound `CCCCNc1c(-c2cccc(Sc3ccc(OC)cc3)c2)nc2ccccn12`, the inhibition was -9.4%.

For `Cc1cccc(-n2c(C)cc(/C=N\NC(=O)c3cccs3)c2C)c1`, the inhibition was 40.1% (active).

As for `Cc1cccc(NC(=S)NCc2ccc3[nH]c4c(c3c2)CCCC4)c1`, the inhibition is 10.7%.
